According to PubChem BioAssay (NCI):
Compounds without any hit were thinned out: in the full panel of roughly 83,000, 20% have a hit.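 Values shown are percent growth following 48 h exposure of cells in 96-well plates to a single concentration of compound; below 10 was considered active.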 Calls of active or inactive are those of the source.

How the values were obtained:
Assay in all cases: NCI-60 one-dose screen, 48 h (100 = growth as untreated, 0 = no growth, -100 = all killed)
Details in all cases: 10 µM unless noted
T-47D breast = tested on: T-47D breast
BT-549 breast = tested on: BT-549 breast
MDA-MB-435 melanoma = tested on: MDA-MB-435 melanoma
SW-620 colon = tested on: SW-620 colon
MCF7 breast = tested on: MCF7 breast
HCT-116 colon = tested on: HCT-116 colon
HCC-2998 colon = tested on: HCC-2998 colon
KM12 colon = tested on: KM12 colon

Measured: growth

O=C1NCCN1/N=C/c1c(Cl)n(Cc2ccc(Cl)cc2)c2ccccc12
inactive: T-47D breast 113% | BT-549 breast 79.2% | MDA-MB-435 melanoma 85.6% | SW-620 colon 108% | MCF7 breast 84.7% | HCT-116 colon 89.5% | HCC-2998 colon 95.9% | KM12 colon 110%

CN(C)CCOc1nc2c3cc([N+](=O)[O-])ccc3nn2c2ccccc12
inactive: T-47D breast 46.5% | BT-549 breast 69.6% | MDA-MB-435 melanoma 82.4% | SW-620 colon 20.4% | MCF7 breast 16.7% | HCT-116 colon 16.7% | HCC-2998 colon 54.6% | KM12 colon 41.9%

COc1ccc(-c2cc(-c3ccc(Nc4nc(Nc5ccc(Cl)cc5)nc(Nc5ccc(Cl)cc5)n4)cc3)no2)cc1
inactive: T-47D breast 70.7% | BT-549 breast 89.8% | MDA-MB-435 melanoma 71.3% | SW-620 colon 88.7% | MCF7 breast 60.6% | HCT-116 colon 53.3% | HCC-2998 colon 11.4% | KM12 colon 82%

COc1ccc(S(=O)(=O)Oc2ccc(-c3sc4cc(OS(=O)(=O)c5ccc(OC)cc5)ccc4c3C(=O)c3ccc(OCCN4CCCCC4)cc3)cc2)cc1
inactive: T-47D breast 94.2% | BT-549 breast 94.1% | MDA-MB-435 melanoma 105% | SW-620 colon 108% | MCF7 breast 91.3% | HCT-116 colon 98.8% | HCC-2998 colon 105% | KM12 colon 99.1%

O=S(=O)(c1ccc(NCSc2nc3ccccc3s2)cc1)c1ccc(NCSc2nc3ccccc3s2)cc1
inactive: T-47D breast 63.9% | BT-549 breast 87.5% | MDA-MB-435 melanoma 112% | SW-620 colon 100% | MCF7 breast 97.5% | HCT-116 colon 86.5% | HCC-2998 colon 95.5% | KM12 colon 102%

CCOC(=O)c1c(C)c2c(n1Cc1ccccc1)CSc1cc(C#N)c(=O)[nH]c1-2
inactive: T-47D breast 69.2% [100 µM] | BT-549 breast 46% [100 µM] | MDA-MB-435 melanoma 98.2% [100 µM] | SW-620 colon 91.7% [100 µM] | MCF7 breast 101% [100 µM] | HCT-116 colon 59.9% [100 µM] | HCC-2998 colon 99.7% [100 µM] | KM12 colon 67.6% [100 µM]

CC(C)C(=O)Nc1ncc(C(=O)NCCN(Cc2ccccc2)C(=O)c2ccc(S(=O)(=O)Nc3ccccc3)cc2)s1
inactive: T-47D breast 91.7% | BT-549 breast 89.2% | MDA-MB-435 melanoma 98.1% | SW-620 colon 107% | MCF7 breast 85.8% | HCT-116 colon 90.9% | HCC-2998 colon 106% | KM12 colon 105%

Cc1nc2c(c(-c3ccccc3)n1)Cc1c(ccc3ccccc13)O2
inactive: T-47D breast 84.6% | BT-549 breast 90% | MDA-MB-435 melanoma 119% | SW-620 colon 96.4% | MCF7 breast 89.1% | HCT-116 colon 90.6% | HCC-2998 colon 111% | KM12 colon 89.1%

CN1CCN(Cc2ccc(NC(=O)c3cncc(C#Cc4c(N)ncc5c(F)cccc45)c3)cc2C(F)(F)F)CC1
inactive: BT-549 breast 12.5%
active: T-47D breast -25.2% | MDA-MB-435 melanoma -83% | SW-620 colon -51.9% | MCF7 breast -67.3% | HCT-116 colon -89.1% | HCC-2998 colon -11.9% | KM12 colon -72.9%

CCC(=C(c1ccc(OCCN(CC)CC)cc1)c1ccc(OCCN(CC)CC)cc1)c1ccc(Cl)cc1
active: T-47D breast -55.4% | MDA-MB-435 melanoma -92% | SW-620 colon -75.5% | MCF7 breast -73.3% | HCT-116 colon -87.7% | HCC-2998 colon -91% | KM12 colon -82.2%
inactive: BT-549 breast 61.5%

O=C(O)/C=C/c1cn(-c2ccccc2)nc1-c1ccc(F)cc1
inactive: T-47D breast 93.9% | BT-549 breast 90.7% | MDA-MB-435 melanoma 105% | SW-620 colon 89.8% | MCF7 breast 84% | HCT-116 colon 82.5% | HCC-2998 colon 103% | KM12 colon 90.4%

C#CCOc1cc(/C=N/Nc2nc(-c3ccc(OC)cc3)cs2)ccc1O
inactive: T-47D breast 61.2% | BT-549 breast 84.5% | MDA-MB-435 melanoma 94.7% | SW-620 colon 94.8% | MCF7 breast 68.9% | HCT-116 colon 76.5% | HCC-2998 colon 92.4% | KM12 colon 88.6%

COc1ccc(C2CC(=O)Oc3c(OC)c4c(c(OC)c32)OCO4)cc1 (stereo unspecified)
inactive: T-47D breast 103% | BT-549 breast 87.6% | MDA-MB-435 melanoma 56.8% | SW-620 colon 89.7% | MCF7 breast 92.7% | HCT-116 colon 96.9% | HCC-2998 colon 97% | KM12 colon 88.1%

c1ccc2[nH]c(-c3ccc(-c4nccc5c4[nH]c4ccccc45)cc3)nc2c1
inactive: T-47D breast 34.4% | BT-549 breast 73.7% | MDA-MB-435 melanoma 59.7% | SW-620 colon 68.5% | MCF7 breast 30.4% | HCT-116 colon 16.3% | HCC-2998 colon 74% | KM12 colon 76.6%

O=C(c1ccccc1)[C@@H](c1ccccc1)[C@]1(O)C(=O)Nc2ccccc21
inactive: T-47D breast 85.2% | BT-549 breast 95% | MDA-MB-435 melanoma 98.4% | SW-620 colon 100% | MCF7 breast 92.4% | HCT-116 colon 96.6% | HCC-2998 colon 104% | KM12 colon 85.5%

COc1cc2c(c(OC)c1OC)CCC(c1cccc(C(=O)Nc3ccccc3Br)c1)O2 (stereo unspecified)
inactive: T-47D breast 68.6% | BT-549 breast 69.6% | MDA-MB-435 melanoma 94% | SW-620 colon 99.6% | MCF7 breast 91.8% | HCT-116 colon 74.7% | HCC-2998 colon 90% | KM12 colon 101%

N#C/C(Sc1nc2sc3c(c2c(=O)n1Cc1ccccc1)CCCC3)=C1/SC=C(c2ccc(Cl)cc2)N1c1ccccc1
inactive: T-47D breast 91.5% | BT-549 breast 101% | MDA-MB-435 melanoma 109% | SW-620 colon 89.9% | MCF7 breast 82.5% | HCT-116 colon 83.5% | HCC-2998 colon 87.2% | KM12 colon 95.8%

N/C(=N\c1nc2ccccc2s1)NC(=O)Nc1ccccc1
active: MDA-MB-435 melanoma 2.22%
inactive: T-47D breast 39.4% | BT-549 breast 49.5% | SW-620 colon 24.7% | MCF7 breast 16.6% | HCT-116 colon 17.1% | HCC-2998 colon 62.7% | KM12 colon 25.4%

C=CC(=O)NCc1cccc(Nc2ncc(Br)c(NCCCNC(=O)C3CCC3)n2)c1
active: T-47D breast -12% | BT-549 breast -50.2% | MDA-MB-435 melanoma -51.4% | SW-620 colon 0.584% | MCF7 breast 1.62% | HCT-116 colon 4.93% | HCC-2998 colon -48.6% | KM12 colon 4.95%

Nc1ncnc2c1N=C(c1ccc([N+](=O)[O-])cc1)CC(c1ccc3c(c1)OCO3)N2 (stereo unspecified)
inactive: T-47D breast 93% | BT-549 breast 86.6% | MDA-MB-435 melanoma 94% | SW-620 colon 92% | MCF7 breast 72.7% | HCT-116 colon 83.3% | HCC-2998 colon 53.8% | KM12 colon 89.4%

CN(C)CCOc1ccc(/C(=C(/CCCCCCCCCC[P+](c2ccccc2)(c2ccccc2)c2ccccc2)c2ccccc2)c2ccccc2)cc1
active: T-47D breast -56.2% | BT-549 breast -78.3% | MDA-MB-435 melanoma -98.1% | SW-620 colon -85% | MCF7 breast -77.9% | HCT-116 colon -72% | HCC-2998 colon -83.9% | KM12 colon -80.9%

CCOc1ccc(-c2cc(C3(S(=O)(=O)c4ccc(C)cc4)CC=CC3)on2)cc1
inactive: T-47D breast 64.4% | BT-549 breast 94.8% | MDA-MB-435 melanoma 95.1% | SW-620 colon 89.4% | MCF7 breast 95.9% | HCT-116 colon 82.3% | HCC-2998 colon 97.1% | KM12 colon 94.4%

COC12C=C/C(=C(/C(=O)OCc3ccccn3)C(=O)CCCCCCCCC3(OC)C=C/C(=C(/C(=O)OCc4ccccn4)C(=O)CCCCCCCC1)O3)O2
inactive: T-47D breast 18.5%
active: BT-549 breast -26.9% | MDA-MB-435 melanoma -23.6% | SW-620 colon 8.34% | MCF7 breast -0.915% | HCT-116 colon -59.7% | HCC-2998 colon -82.6% | KM12 colon -76.2%

O=C(O)CCCN1C(=O)CSC1=S
inactive: T-47D breast 97.7% | BT-549 breast 99.8% | MDA-MB-435 melanoma 97.7% | SW-620 colon 114% | MCF7 breast 90.9% | HCT-116 colon 102% | HCC-2998 colon 104% | KM12 colon 101%

CCN1C(=O)N(CC)C2C1NC(=S)N2/N=C/C=C/c1cccs1 (stereo unspecified)
active: MDA-MB-435 melanoma -26.9%
inactive: T-47D breast 66.4% | BT-549 breast 24.1% | SW-620 colon 25.5% | MCF7 breast 18.3% | HCT-116 colon 15.1% | HCC-2998 colon 16.4% | KM12 colon 18.5%

C=C1CC[C@@H]2[C@](C)(COC(C)=O)[C@H](OC(C)=O)CC[C@@]2(C)[C@@H]1CC(Nc1ccc(S(=O)(=O)Nc2nccc(C)n2)cc1)C1=CCOC1=O (stereo partly specified)
active: BT-549 breast -2.66% | MDA-MB-435 melanoma 0.231% | SW-620 colon -49.6% | MCF7 breast 0.135% | HCT-116 colon -32.2%
inactive: T-47D breast 69.1% | HCC-2998 colon 68.2% | KM12 colon 13.2%

O=C1NC(=O)C(=Cc2cc(-c3ccc(Cl)cc3)n(-c3ccccc3)n2)C(=O)N1
inactive: T-47D breast 93.6% | BT-549 breast 83.9% | MDA-MB-435 melanoma 94.5% | SW-620 colon 96.7% | MCF7 breast 93.2% | HCT-116 colon 94% | HCC-2998 colon 110% | KM12 colon 102%
